The list is not random: actives were taken first. Their share in the collection is about 4.2%.
GDH-TPI inh = counter-screen for M. tuberculosis FBA inhibitors: GDH-TPI coupled enzymes | GDH-TPI coupled enzyme counterscreen, NADH absorbance | inhibition, % at 4.8 µM | 360,000 tested, 1.2% active | AID 588335;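 also: 0% = DMSO wells and 100% = wells lacking the enzyme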
CCHF vOTU inh = CCHFV vOTU protease inhibition; Pep-AMC fluorescence; inhibition, % at 11.5 µM; 370,000 tested, 0.55% active; also: 0% = vehicle wells with enzyme and 100% = no enzyme wells
RecA intein inh = blocks M. tuberculosis RecA intein splicing; P9WHJ3; cell-free RecA intein splicing, fluorescence; inhibition, % (no concentration beside the values); 290,000 tested, 0.75% active; in the data active = inhibition above about 30%;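 also: 0% = vehicle wells and 100% = reference inhibitor control wells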
Mtb FBA inh = inhibits M. tuberculosis FBA enzyme. 360,000 tested, 2.3% active. AID 588726. purified M. tuberculosis FBA, fluorescence read-out. P9WQA3. inhibition, % at 1 µM; in the data active = inhibition above about 27%;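 also: 0% = vehicle and 100% = reference inhibitor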
Target sequence (P9WQA3 whole entry, looked up): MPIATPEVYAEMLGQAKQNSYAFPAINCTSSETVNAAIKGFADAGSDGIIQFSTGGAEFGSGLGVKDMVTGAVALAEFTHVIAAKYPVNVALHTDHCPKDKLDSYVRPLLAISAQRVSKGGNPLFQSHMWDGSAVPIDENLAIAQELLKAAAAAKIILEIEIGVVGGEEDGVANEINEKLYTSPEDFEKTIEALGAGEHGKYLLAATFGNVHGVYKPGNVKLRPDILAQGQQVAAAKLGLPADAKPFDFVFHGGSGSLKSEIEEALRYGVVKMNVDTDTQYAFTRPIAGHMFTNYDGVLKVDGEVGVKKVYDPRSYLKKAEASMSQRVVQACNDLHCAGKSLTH
GFP chromophore = counter-screen: blocks GFP chromophore formation. shares compounds with RecA intein inh. cell-free GFP chromophore formation, fluorescence. EC50, µM. 2,100 tested, 83% active. AID 434968; call rule not given here
An asterisk follows results filed as active; nt = not tested or not shown. Rule as the data show it, unless noted: active = inhibition above about 30%; inactive = the rest.

SMILES	GDH-TPI inh	CCHF vOTU inh	RecA intein inh	Mtb FBA inh	GFP chromophore
Cc1ccc(NC(=O)COc2ccccc2C(=O)NCc2ccccc2)cc1	4	13	nt	1	nt
CCOc1ccc(Cl)cc1C(c1c(C)[nH][nH]c1=O)c1c(C)[nH][nH]c1=O	-4	4	97*	-2	0.92*
CC1=NN(c2ccc(Cl)cc2)C(=O)C1C(c1cccc(O)c1)c1c(C)[nH]n(-c2ccc(Cl)cc2)c1=O (centres undefined)	6	nt	88*	-1	2.3*
COc1ccc(/C=N/Nc2nnc(Cc3ccc(OC)c(OC)c3)c(=O)[nH]2)cc1OC	31	8	-6	-1	nt
CCN(Cc1ccccc1)C(c1ccc(C)cc1)c1nnnn1C(C)(C)CC (centres undefined)	10	-5	30*	3	>38
C[C@H](NC(=O)OCc1ccccc1)P(=O)(O)O	nt	1	nt	nt	nt
CS(=O)(=O)N1N=C(c2ccccc2)CC1c1cccs1 (centres undefined)	-1	-5	3	1	nt
C/C(=N\NC(=O)Cc1cc(=O)[nH][nH]1)c1cccc([N+](=O)[O-])c1	-3	-12	88*	-1	8.8*
COc1ccc(Nc2oc(-c3ccc(OC)cc3)nc2C#N)cc1	-2	-15	-3	0	nt
COc1ccc(C(=O)NCC2CCN(C(=O)C(=O)c3cccs3)CC2)cc1	nt	0	nt	nt	nt
Cc1[nH]n(-c2ccccc2)c(=O)c1C(C[N+](=O)[O-])c1ccccc1Cl (centres undefined)	-2	0	75*	0	15*
N#Cc1c(Cl)c(Cl)c2nnc(-c3ccc(Br)cc3)n2c1Cl	nt	3	49*	nt	5.1*
O=C(C(Cl)Cl)N1c2ccccc2OCC1c1ccccc1 (centres undefined)	2	4	72*	0	35*
Cc1cccc(CS(=O)(=O)c2ncc(Cl)c(C(=O)Nc3nnc(C(C)C)s3)n2)c1	11	nt	86*	1	0.86*
CCOC(=O)c1sc(N)c(C(=O)OC)c1C	6	2	2	1	nt
COc1ccc(/C=N/NC(=S)NCc2ccccc2)cc1OC	27	16	1	0	nt
COc1ccc(-c2cc(C(F)(F)F)nc(S(=O)(=O)CCCC(=O)Nc3cccc(O)c3)n2)cc1OC	9	-10	62*	0	19*
CCC(C)[C@@H](NC(=O)OC(C)(C)C)c1nnc(S(=O)(=O)Cc2cccc(C)c2)o1 (some centres undefined)	13	9	37*	0	31*
CC1CN(S(=O)(=O)c2cccc(C(=O)Nc3ccccc3N3CCCC3)c2)CC(C)O1 (centres undefined)	13	3	2	4	nt
CCOC(=O)c1nnc(-c2ccc(C)cc2)nc1Sc1cccc(Cl)c1	9	4	4	3	nt
COc1cc(OC)c(N(C)C(=O)c2cn(C)c(=O)c3cc(OC)c(OC)cc23)cc1Cl	-5	-3	4	0	nt
CC(C)(C)c1c(Cl)c(O)c(-c2ccccc2)c(=O)n1-c1ccccc1	-5	19	31*	0	>38
COc1ccccc1-c1cccc(-c2nc(C(=O)N3CCCCC3)cc3c2[C@@H](CCO)N(S(=O)C(C)(C)C)C3)c1 (some centres undefined)	nt	2	nt	-2	nt
Cc1c(C(=O)Nc2ccc(F)cc2)sc2ncn(CC(=O)N3CCCCC3)c(=O)c12	7	16	2	-3	nt
O=C1CC(CSc2ccc(Cl)cc2)=NN1	0	-1	91*	1	8.8*
SMILES	GDH-TPI inh	CCHF vOTU inh	RecA intein inh	Mtb FBA inh	GFP chromophore
COc1ccc2c(CN3CCN(c4ccccc4OC)CC3)cc(=O)oc2c1	nt	-5	nt	2	nt
COc1ccc(NC(=O)N(C)C[C@H]2Oc3c(NC(=O)C4CC4)cccc3C(=O)N([C@H](C)CO)C[C@@H]2C)cc1	10	10	nt	3	nt
O=C(COC(=O)COc1cccc(C(F)(F)F)c1)Nc1ccc(N2CCOCC2)cc1	1	11	nt	1	nt
O=[N+]([O-])c1cc(C(F)(F)F)cc([N+](=O)[O-])c1NCCNC(=S)Nc1ccc(Cl)c(Cl)c1	-15	13	30*	-3	>38
C(=NNc1nnn(Cc2ccccc2)n1)c1ccccc1	7	16	nt	-2	nt
CCn1c(=O)c2cc(C(=O)N3CCCC3)sc2c2ccccc21	nt	nt	1	nt	nt
Cc1ccc2nc(/C(C#N)=C\c3ccc([N+](=O)[O-])o3)[nH]c2c1	8	-1	34*	-5	8.4*
Cc1nnc(NC(=O)c2nc(S(=O)(=O)Cc3ccccc3C)ncc2Cl)s1	14	5	67*	3	>38
COc1ccc(Br)cc1C(=O)NC(=S)Nc1c(C)n(C)n(-c2ccccc2)c1=O	16	-6	1	0	nt
CC(C=NNc1ccc([N+](=O)[O-])cn1)=Cc1ccccc1	3	7	nt	-2	nt
CC1=C(C)/C(=N\OC(=O)/C=C/c2ccccc2)C=CC1=O	7	8	38*	-1	>38
O=C(Nc1cccc(OC(=O)c2ccco2)c1)c1ccco1	-3	-2	33*	-1	>38
COc1ccc(/C=C2\SC(=S)N(CCCC(=O)Nc3ccc(O)cc3)C2=O)cc1	25	13	40*	-5	>38
COc1ccc(N(CC(=O)NC2CCCCC2)C(=O)c2ccc(C)s2)c(OC)c1	-1	18	3	-1	nt
CC(C)(C)c1ccc(S(=O)(=O)/N=C2\C=C(NS(=O)(=O)c3ccccc3)C(=O)c3ccccc32)cc1	7	54*	63*	-8	7.9*
Cc1ccc(-c2[nH]nc3c2C(c2ccsc2)C(C#N)=C(N)O3)cc1 (centres undefined)	-2	6	65*	0	1.8*
O=c1[nH]c2ccc(Cl)cc2c(-c2ccccc2)c1SC(=S)N1CCCCC1	-1	14	40*	-3	>38
CCc1nnc(NC(=O)c2nc(S(=O)(=O)Cc3cccc(C)c3)ncc2Cl)s1	17	-5	75*	0	16*
CSc1nnc(NC(=O)c2nc(S(=O)(=O)Cc3cccc(C)c3)ncc2Cl)s1	10	15	81*	-1	18*
CCCn1c(O)c(N=NC(=O)CNC(=O)c2cccnc2)c2ccccc21	6	1	2	-4	nt
COc1ccc(CN(C)C(=O)C2CCCN(c3nc4ccccc4o3)C2)cc1 (centres undefined)	nt	7	nt	nt	nt
CCc1nnc(NC(=O)c2nc(S(=O)(=O)Cc3ccccc3)ncc2Cl)s1	8	2	66*	-1	37*
O=C(Cc1cc(=O)[nH][nH]1)N/N=C/C=C/c1ccccc1	13	-3	85*	0	18*
COc1ccc(-c2cc(=O)[nH][nH]2)cc1	-3	-3	98*	1	1.9*
O=C(OCn1ncc(Br)c(Br)c1=O)c1ccccc1Cl	7	nt	64*	0	1.8*
CCCN(CCC)CC(O)Cn1c2ccccc2c2ccccc21 (centres undefined)	-1	-1	-1	0	nt
Cc1nn(-c2ccccc2)c2c1C(c1ccncc1)C(C#N)=C(N)O2 (centres undefined)	3	8	38*	-1	17*
